Test [1] deals with T1, 3-phosphoinositide-dependent protein kinase 1 (Homo sapiens) (UniProt O15530).
T1 sequence (whole entry): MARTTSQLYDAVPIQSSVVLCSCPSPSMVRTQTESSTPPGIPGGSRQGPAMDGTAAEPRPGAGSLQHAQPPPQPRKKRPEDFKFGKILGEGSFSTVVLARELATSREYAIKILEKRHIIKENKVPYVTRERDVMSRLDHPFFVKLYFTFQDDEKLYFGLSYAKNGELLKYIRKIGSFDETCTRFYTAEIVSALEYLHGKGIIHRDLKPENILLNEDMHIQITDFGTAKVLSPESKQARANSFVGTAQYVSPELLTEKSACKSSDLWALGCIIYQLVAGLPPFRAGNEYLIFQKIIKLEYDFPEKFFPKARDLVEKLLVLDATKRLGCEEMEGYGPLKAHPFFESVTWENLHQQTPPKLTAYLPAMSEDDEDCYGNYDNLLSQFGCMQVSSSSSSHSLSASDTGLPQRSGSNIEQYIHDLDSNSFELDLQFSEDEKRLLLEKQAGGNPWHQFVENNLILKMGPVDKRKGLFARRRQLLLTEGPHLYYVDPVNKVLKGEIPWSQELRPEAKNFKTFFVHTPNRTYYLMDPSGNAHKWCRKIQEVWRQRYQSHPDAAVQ
The conditions noted are these: at 0.1 µM.

Test [2] concerns the target cAMP-dependent protein kinase catalytic subunit alpha (Homo sapiens) (UniProt P17612). To be noted: at 0.1 µM.
The target is the same in test [3]. The conditions noted are these: at 1 µM.
Test [4] deals with Protein kinase C alpha type (Homo sapiens) (UniProt P17252). To be noted: at 0.1 µM.
The target is the same in test [5]. To be noted: at 1 µM.
Test [6] addresses Protein kinase C beta type (Homo sapiens) (UniProt P05771). To be noted: at 0.1 µM.
Test [7] has the same target. The conditions noted are these: at 1 µM.
Test [8] deals with Protein kinase C eta type (Homo sapiens) (UniProt P24723). The conditions noted are these: at 0.1 µM.
Test [9] shares this target. To be noted: at 1 µM.
Test [10] has as its target Protein kinase C gamma type (Homo sapiens) (UniProt P05129). To be noted: at 0.1 µM.
Test [11] shares this target. The conditions noted are these: at 1 µM.
Test [12] concerns the target T2, Protein kinase C iota type (Homo sapiens) (UniProt P41743).
T2 sequence (whole entry): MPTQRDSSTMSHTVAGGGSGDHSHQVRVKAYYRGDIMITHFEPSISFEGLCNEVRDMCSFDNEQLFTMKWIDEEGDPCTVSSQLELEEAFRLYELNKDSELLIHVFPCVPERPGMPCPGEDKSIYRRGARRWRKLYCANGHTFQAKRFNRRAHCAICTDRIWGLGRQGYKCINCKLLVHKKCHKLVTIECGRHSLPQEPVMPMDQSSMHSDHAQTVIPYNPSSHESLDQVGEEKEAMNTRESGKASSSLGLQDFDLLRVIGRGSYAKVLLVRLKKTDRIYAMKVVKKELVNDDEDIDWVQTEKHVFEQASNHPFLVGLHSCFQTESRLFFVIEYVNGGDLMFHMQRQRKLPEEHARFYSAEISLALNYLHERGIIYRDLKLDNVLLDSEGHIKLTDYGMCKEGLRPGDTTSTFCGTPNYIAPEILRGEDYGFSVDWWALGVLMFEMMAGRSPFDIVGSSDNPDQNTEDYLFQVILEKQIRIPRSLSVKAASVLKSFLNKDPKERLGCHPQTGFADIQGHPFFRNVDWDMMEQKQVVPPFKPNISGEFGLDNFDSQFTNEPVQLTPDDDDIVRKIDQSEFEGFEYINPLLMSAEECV
The conditions noted are these: at 0.1 µM.

In test [13] the target is T2, Protein kinase C iota type (Homo sapiens). The conditions noted are these: at 1 µM.
The target in test [14] is Protein kinase C theta type (Homo sapiens) (UniProt Q04759). The conditions noted are these: at 0.1 µM.
Test [15] shares this target. The conditions noted are these: at 1 µM.
Test [16] addresses Protein kinase C beta type (Homo sapiens) (UniProt P05771). The conditions noted are these: at 0.1 µM. This is another data set of the same source.
For test [17] the target is unchanged. To be noted: at 1 µM. This is another data set of the same source.
Test [18] deals with T3, Serine/threonine-protein kinase D1 (Homo sapiens) (UniProt Q15139).
T3 sequence (whole entry): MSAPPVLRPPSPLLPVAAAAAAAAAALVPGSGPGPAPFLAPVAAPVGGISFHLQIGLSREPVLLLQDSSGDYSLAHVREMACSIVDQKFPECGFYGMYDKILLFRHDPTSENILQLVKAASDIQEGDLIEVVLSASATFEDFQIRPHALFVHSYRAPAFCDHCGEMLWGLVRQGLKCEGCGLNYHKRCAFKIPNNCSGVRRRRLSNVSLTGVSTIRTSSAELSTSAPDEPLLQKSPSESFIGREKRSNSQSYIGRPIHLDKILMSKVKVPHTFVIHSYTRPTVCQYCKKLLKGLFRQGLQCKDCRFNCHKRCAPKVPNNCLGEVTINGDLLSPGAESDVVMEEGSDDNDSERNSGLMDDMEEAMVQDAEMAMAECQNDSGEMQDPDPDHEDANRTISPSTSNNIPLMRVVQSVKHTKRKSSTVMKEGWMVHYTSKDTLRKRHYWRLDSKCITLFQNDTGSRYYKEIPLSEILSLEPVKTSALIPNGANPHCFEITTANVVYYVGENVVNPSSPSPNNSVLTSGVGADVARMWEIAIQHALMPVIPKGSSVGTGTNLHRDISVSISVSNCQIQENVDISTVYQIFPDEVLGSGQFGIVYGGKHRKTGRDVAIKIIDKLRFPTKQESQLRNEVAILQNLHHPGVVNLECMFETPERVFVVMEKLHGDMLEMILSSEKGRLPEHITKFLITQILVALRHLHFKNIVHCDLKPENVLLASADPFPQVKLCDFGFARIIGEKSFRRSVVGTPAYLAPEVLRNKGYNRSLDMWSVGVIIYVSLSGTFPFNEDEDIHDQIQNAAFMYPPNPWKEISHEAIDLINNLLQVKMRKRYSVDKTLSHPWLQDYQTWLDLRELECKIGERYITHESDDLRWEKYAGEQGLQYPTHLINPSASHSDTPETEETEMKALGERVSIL
The conditions noted are these: at 0.1 µM.

In test [19] the target is T3, Serine/threonine-protein kinase D1 (Homo sapiens). The conditions noted are these: at 1 µM.
Test [20] concerns the target T4, Serine/threonine-protein kinase D2 (Homo sapiens) (UniProt Q9BZL6).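 Also: reported percent inhibition values are means, part of the GSK PKIS kinase panel screen.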
T4 sequence (whole entry): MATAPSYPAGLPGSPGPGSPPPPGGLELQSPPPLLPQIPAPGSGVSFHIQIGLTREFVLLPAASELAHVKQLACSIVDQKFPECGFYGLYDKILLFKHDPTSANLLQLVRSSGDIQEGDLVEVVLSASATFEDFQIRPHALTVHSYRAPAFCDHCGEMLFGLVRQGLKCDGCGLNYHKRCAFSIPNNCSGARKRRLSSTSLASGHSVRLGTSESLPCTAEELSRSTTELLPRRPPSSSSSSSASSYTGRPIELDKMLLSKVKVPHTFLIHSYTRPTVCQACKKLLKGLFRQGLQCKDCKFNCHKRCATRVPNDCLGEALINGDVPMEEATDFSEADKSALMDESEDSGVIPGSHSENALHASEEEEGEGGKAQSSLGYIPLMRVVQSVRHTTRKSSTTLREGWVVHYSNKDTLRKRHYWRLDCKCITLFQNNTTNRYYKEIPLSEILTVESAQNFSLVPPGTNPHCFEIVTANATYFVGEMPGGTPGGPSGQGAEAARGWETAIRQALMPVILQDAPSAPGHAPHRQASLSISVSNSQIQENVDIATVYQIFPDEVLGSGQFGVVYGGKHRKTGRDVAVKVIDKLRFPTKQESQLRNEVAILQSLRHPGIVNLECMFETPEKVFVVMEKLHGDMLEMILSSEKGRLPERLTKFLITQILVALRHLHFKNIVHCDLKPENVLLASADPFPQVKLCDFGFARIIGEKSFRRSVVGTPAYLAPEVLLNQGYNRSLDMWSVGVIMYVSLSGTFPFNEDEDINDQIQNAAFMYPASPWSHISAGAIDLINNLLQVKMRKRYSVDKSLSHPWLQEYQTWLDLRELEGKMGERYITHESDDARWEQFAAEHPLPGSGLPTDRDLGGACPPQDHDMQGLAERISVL
To be noted: at 0.1 µM.

The source of these data is ChEMBL document CHEMBL1961873, “Compounds: GSK PKIS; Assays: Nanosyn kinase panel” (2012).

As a reminder, the inhibition is the drop in the measured response relative to a control, in per cent.

Sequence of Protein kinase C eta type (Homo sapiens) (P24723 whole entry): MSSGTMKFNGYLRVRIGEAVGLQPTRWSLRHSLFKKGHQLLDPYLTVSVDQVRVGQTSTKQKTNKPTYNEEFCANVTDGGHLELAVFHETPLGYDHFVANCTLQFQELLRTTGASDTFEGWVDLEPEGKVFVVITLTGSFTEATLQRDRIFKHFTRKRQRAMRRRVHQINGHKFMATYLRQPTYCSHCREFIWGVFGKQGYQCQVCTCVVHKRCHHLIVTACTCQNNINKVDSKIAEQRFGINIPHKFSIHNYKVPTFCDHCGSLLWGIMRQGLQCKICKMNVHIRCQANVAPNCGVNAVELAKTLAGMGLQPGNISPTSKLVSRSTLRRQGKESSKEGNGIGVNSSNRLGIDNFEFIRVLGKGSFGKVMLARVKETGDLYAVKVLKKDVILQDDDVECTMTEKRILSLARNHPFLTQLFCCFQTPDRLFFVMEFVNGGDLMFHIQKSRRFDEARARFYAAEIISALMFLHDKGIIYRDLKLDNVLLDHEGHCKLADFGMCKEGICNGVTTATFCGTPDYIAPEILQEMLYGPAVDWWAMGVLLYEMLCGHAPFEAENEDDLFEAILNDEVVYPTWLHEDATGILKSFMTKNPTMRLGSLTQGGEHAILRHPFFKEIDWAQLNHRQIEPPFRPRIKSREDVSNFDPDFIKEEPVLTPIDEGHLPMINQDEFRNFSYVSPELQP
Sequence of Protein kinase C beta type (Homo sapiens) (P05771 2-671 limits assumed): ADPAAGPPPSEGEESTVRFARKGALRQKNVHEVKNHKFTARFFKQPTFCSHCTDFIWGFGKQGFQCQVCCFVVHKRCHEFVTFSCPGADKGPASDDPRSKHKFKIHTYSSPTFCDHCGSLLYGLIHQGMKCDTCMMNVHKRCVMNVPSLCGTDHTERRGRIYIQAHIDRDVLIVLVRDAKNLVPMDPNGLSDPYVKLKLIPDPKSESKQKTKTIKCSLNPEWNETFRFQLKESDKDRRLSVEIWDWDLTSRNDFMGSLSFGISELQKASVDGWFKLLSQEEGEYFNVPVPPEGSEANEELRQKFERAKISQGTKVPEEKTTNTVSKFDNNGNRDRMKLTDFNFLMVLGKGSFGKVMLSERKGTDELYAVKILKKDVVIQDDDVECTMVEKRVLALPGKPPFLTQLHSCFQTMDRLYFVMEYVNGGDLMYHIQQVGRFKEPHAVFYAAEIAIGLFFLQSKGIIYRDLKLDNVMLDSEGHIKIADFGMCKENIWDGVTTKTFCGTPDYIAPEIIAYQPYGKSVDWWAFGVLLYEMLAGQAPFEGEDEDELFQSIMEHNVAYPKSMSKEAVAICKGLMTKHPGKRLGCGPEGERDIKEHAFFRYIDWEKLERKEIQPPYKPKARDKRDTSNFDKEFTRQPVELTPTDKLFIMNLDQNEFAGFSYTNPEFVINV
Sequence of Protein kinase C theta type (Homo sapiens) (Q04759 whole entry, looked up): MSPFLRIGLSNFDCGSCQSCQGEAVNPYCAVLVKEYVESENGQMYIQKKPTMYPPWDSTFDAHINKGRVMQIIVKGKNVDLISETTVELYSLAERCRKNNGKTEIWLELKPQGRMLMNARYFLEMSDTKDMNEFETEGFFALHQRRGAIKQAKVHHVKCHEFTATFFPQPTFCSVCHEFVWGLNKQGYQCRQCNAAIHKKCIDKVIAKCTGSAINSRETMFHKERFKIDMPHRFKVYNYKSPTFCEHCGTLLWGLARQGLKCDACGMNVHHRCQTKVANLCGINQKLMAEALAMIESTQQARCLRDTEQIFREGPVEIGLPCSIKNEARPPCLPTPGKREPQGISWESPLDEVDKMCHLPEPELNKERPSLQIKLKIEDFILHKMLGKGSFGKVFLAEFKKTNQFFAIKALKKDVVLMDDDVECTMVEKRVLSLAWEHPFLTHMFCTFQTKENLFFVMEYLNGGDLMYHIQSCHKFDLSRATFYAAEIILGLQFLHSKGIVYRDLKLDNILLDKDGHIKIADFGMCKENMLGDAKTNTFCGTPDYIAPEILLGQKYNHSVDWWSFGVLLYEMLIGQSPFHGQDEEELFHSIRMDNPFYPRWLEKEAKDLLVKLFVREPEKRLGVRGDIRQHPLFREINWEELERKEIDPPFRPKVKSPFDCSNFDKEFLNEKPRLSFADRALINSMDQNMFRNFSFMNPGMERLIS

For the compound `COc1cc(Nc2ncc(-c3ccccc3)o2)cc(OC)c1`, the inhibition turned out to be 1.45% in test [1]; 1.51% in test [2]; 1.67% in test [3]; 1.19% in test [4]; 1.72% in test [5]; 0.24% in test [6]. Moreover, the inhibition in test [7] amounted to 2.31%; in test [8], 4.07%; in [9], 6.3%; in test [10], 0.82%; in test [11], 2.55%; in test [12] it was 2.88%. The inhibition in [13] stood at 3.11%; in test [14], 2.43%; in test [15], 3.38%; in [16], 0.78%; in [17], 2.17%; in [18], 4.12%. In addition, the inhibition in test [19] stood at 5.16%; in test [20] it was 3.39%.
Turning to `FC(F)(F)CNc1nccc(-c2cnn3ncccc23)n1`, the inhibition is -1.1% in test [1]; 2.98% in test [2]; 2.52% in test [3]; 1.22% in [4]; 2.56% in test [5]; 1.27% in [6]. The inhibition in [7] was 1.54%; in [8], 2.22%; in test [9], 1.8%; in [10], 2%; in test [11], -1.39%; in [12], 1.84%. The inhibition in [13] turned out to be 1.19%; in [14], 1.1%; in [15], 1.36%; in test [16] it was 0.94%; in test [17], 1.72%; in [18] it was 3.65%. Besides, the inhibition in test [19] was determined as 5.03%; in test [20], 3.32%.
For `COc1cc(N2CCN(C(C)C)CC2)ccc1Nc1nc(Nc2cccc(F)c2C(=O)O)c2cc[nH]c2n1`, the inhibition in [1] is 2.24%; in test [2] it was 1.49%; in test [3], 2.03%; in test [4], 1.38%; in test [5], 2.23%; in test [6], -0.07%. Moreover, the inhibition in [7] is 3.07%; in test [8], 2.71%; in test [9], 4.16%; in test [10], 1.77%; in test [11], 5.49%; in test [12], 0.72%. Also, the inhibition in [13] came to 0.65%; in test [14], 2.48%; in [15] it was 3.08%; in test [16], 1.66%; in test [17], 2.08%; in test [18] it was 3.89%. Moreover, the inhibition in [19] stood at 6.58%; in test [20], 3.65%.
On to `Cc1c2ccc(N(C)c3ccnc(Nc4cccc(S(N)(=O)=O)c4)n3)cc2nn1C`, for which the inhibition in [1] was 1.36%; in test [2] it was -2.27%; in test [3], -0.54%; in test [4] it was -2.47%; in test [5] it was -0.96%; in [6], 0.1%. Moreover, the inhibition in test [7] is -0.52%; in test [8], 4.05%; in [9], 1.15%; in [10], 1.65%; in test [11] it was 6.91%; in test [12], 1.66%. Further, the inhibition in test [13] is 2.75%; in test [14] it was 1.34%; in test [15], 2.51%; in test [16] it was 1.36%; in test [17] it was 2.7%; in test [18], -0.64%. The inhibition in [19] was found to be 2.68%; in test [20], 1.1%.
For `COc1ccc(-c2nn3ncccc3c2-c2ccnc(Nc3ccc(F)c(F)c3)n2)cc1`, the inhibition is 0.91% in test [1]; 1.99% in [2]; 3.24% in test [3]; 0.39% in test [4]; 1.74% in test [5]; 1.53% in test [6]. Moreover, the inhibition in test [7] amounted to 5.16%; in test [8] it was 1.15%; in test [9] it was 7.16%; in [10], 4.72%; in [11] it was 6.44%; in test [12], 1.96%. The inhibition in test [13] came to 0.63%; in test [14], 2.86%; in [15], 7.77%; in test [16], 1.81%; in test [17], 3.24%; in test [18] it was 4.47%. For the same compound, the inhibition in test [19] came to 5.19%; in test [20] it was 3.52%.
In the case of `c1cnn2ncc(-c3ccnc(NCCCN4CCOCC4)n3)c2c1`, the inhibition in [1] is 1.41%; in [2], 2.68%; in test [3], 5.3%; in [4], 0.87%; in test [5] it was 2.26%; in [6] it was 2.73%. Also, the inhibition in test [7] was found to be 5.57%; in [8] it was 3.67%; in test [9] it was 2.05%; in test [10], 3.52%; in [11], 4.8%; in test [12], 0.92%. Moreover, the inhibition was 4.4% in test [13]; 2.07% in test [14]; 2.41% in test [15]; 1.96% in [16]; 3.47% in test [17]; 2.81% in test [18]. Further, the inhibition in test [19] came to 5.95%; in test [20] it was 3.62%.
